Test results published in PubChem BioAssay AID1159580 (chemical genetic matrix, 2015).
Among all 5,500 compounds or so, about 2,000 (36%) were called active. Inconclusive results (about 18%) are left out. No stated cut-off is given here; in the data, active means normalized growth mostly below about 0.91 (no sharp cut-off); inconclusive means no clear call, values can overlap the other calls; inactive means mostly above about 0.92. Some of the results follow.

Assay: chemical genetic growth profiling, strain panel (AID 1159580);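 further: tested at 20 µM; growth read once vehicle control cultures reached saturation at 30 °C; 1 = growth at the plate median or of vehicle wells; lower values mean less growth of the strain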
Conditions: growth OD

Measured: normalized growth

C#CC1(O)CCC2C3CCC4=CC(=O)CCC4(C)C3CCC21C (stereo unspecified)
inactive: S. cerevisiae deletion strains, locus YKL009W, strain mrt4, active compounds read low 0.945 | S. cerevisiae deletion strains, locus YKL068W, active compounds read low 0.991 | S. cerevisiae deletion strains, locus YKL085W, strain MDH1 (second series), active compounds read low 0.99 | S. cerevisiae deletion strains, locus YKL085W, strain MDH1, active compounds read low 0.99 | S. cerevisiae deletion strains, locus YKL160W, strain elf1, active compounds read low 0.979 | S. cerevisiae deletion strains, locus YKL190W, strain CNB1, active compounds read low 0.997 | S. cerevisiae deletion strains, locus YKR001C, strain vps1, active compounds read low 0.99 | S. cerevisiae deletion strains, locus YKR026C, strain gcn3, active compounds read low 0.991 | S. cerevisiae deletion strains, locus YKR091W, strain srl3, active compounds read low 0.977 | S. cerevisiae deletion strains, locus YLL001W, strain dnm1, active compounds read low 1 | S. cerevisiae deletion strains, locus YLL026W, active compounds read low 0.986 | S. cerevisiae deletion strains, locus YLL041C, strain sdh2, active compounds read low 0.998 | S. cerevisiae deletion strains, locus YLR027C, strain aat2, active compounds read low 0.986 | S. cerevisiae deletion strains, locus YLR039C, strain RIC1, active compounds read low 1.31 | S. cerevisiae deletion strains, locus YLR058C, strain SHM2, active compounds read low 0.986 | S. cerevisiae deletion strains, locus YLR102C, strain apc9, active compounds read low 0.978 | S. cerevisiae deletion strains, locus YLR113W, strain HOG1, active compounds read low 1.03 | S. cerevisiae deletion strains, locus YLR221C, strain rsa3, active compounds read low 1 | S. cerevisiae deletion strains, locus YLR258W, strain gsy2, active compounds read low 0.983 | S. cerevisiae deletion strains, locus YLR262C, strain YPT6 (second series), active compounds read low 1.05 | S. cerevisiae deletion strains, locus YLR262C, strain YPT6, active compounds read low 1.2 | S. cerevisiae deletion strains, locus YLR268W, strain sec22, active compounds read low 0.987 | S. cerevisiae deletion strains, locus YLR320W, strain mms22, active compounds read low 0.997 | S. cerevisiae deletion strains, locus YLR330W, strain CHS5, active compounds read low 0.988 | S. cerevisiae deletion strains, locus YLR342W, strain FKS1 (second series), active compounds read low 0.909 | S. cerevisiae deletion strains, locus YLR342W, strain FKS1, active compounds read low 0.988 | S. cerevisiae deletion strains, locus YLR357W, strain rsc2, active compounds read low 1 | S. cerevisiae deletion strains, locus YLR370C, strain arc18, active compounds read low 0.975 | S. cerevisiae deletion strains, locus YLR371W, strain rom2, active compounds read low 0.987 | S. cerevisiae deletion strains, locus YLR384C, strain iki3, active compounds read low 0.99 | S. cerevisiae deletion strains, locus YLR418C, strain cdc73, active compounds read low 0.921 | S. cerevisiae deletion strains, locus YML016C, strain PPZ1, active compounds read low 0.989 | S. cerevisiae deletion strains, locus YML032C, strain rad52, active compounds read low 0.99 | S. cerevisiae deletion strains, locus YML120C, strain ndi1, active compounds read low 0.99 | S. cerevisiae deletion strains, locus YML124C, strain tub3, active compounds read low 0.991 | S. cerevisiae deletion strains, locus YMR058W, strain fet3, active compounds read low 0.948 | S. cerevisiae deletion strains, locus YMR078C, strain ctf18, active compounds read low 0.976 | S. cerevisiae deletion strains, locus YMR125W, strain sto1, active compounds read low 0.967 | S. cerevisiae deletion strains, locus YMR129W, active compounds read low 0.988 | S. cerevisiae deletion strains, locus YMR205C, strain PFK2, active compounds read low 0.991 | S. cerevisiae deletion strains, locus YMR223W, strain ubp8, active compounds read low 0.957 | S. cerevisiae deletion strains, locus YMR231W, strain pep5, active compounds read low 0.997 | S. cerevisiae deletion strains, locus YMR263W, strain SAP30, active compounds read low 1.01 | S. cerevisiae deletion strains, locus YMR307W, strain GAS1, active compounds read low 1.14 | S. cerevisiae deletion strains, locus YNL067W, strain RPL9B, active compounds read low 1.02 | S. cerevisiae deletion strains, locus YNL071W, strain lat1, active compounds read low 1 | S. cerevisiae deletion strains, locus YNL153C, strain GIM3, active compounds read low 1.04 | S. cerevisiae deletion strains, locus YNL183C, strain NPR1, active compounds read low 0.955 | S. cerevisiae deletion strains, locus YNL209W, strain ssb2, active compounds read low 0.988 | S. cerevisiae deletion strains, locus YNL233W, strain BNI4, active compounds read low 1.02 | S. cerevisiae deletion strains, locus YNL248C, strain rpa49, active compounds read low 0.987 | S. cerevisiae deletion strains, locus YNL250W, strain rad50, active compounds read low 0.978 | S. cerevisiae deletion strains, locus YNL271C, strain bni1, active compounds read low 0.979 | S. cerevisiae deletion strains, locus YNL298W, strain CLA4, active compounds read low 0.954 | S. cerevisiae deletion strains, locus YNL322C, strain KRE1 (second series), active compounds read low 1 | S. cerevisiae deletion strains, locus YNR049C, strain mso1, active compounds read low 0.965 | S. cerevisiae deletion strains, locus YNR052C, strain pop2, active compounds read low 0.966 | S. cerevisiae deletion strains, locus YOL147C, strain pex11, active compounds read low 0.994 | S. cerevisiae deletion strains, locus YOR001W, strain rrp6, active compounds read low 0.998 | S. cerevisiae deletion strains, locus YOR061W, strain CKA2, active compounds read low 0.986 | S. cerevisiae deletion strains, locus YOR069W, strain VPS5, active compounds read low 0.981 | S. cerevisiae deletion strains, locus YOR070C, strain gyp1, active compounds read low 0.992 | S. cerevisiae deletion strains, locus YOR080W, strain dia2, active compounds read low 0.972 | S. cerevisiae deletion strains, locus YOR083W, strain WHI5, active compounds read low 0.948 | S. cerevisiae deletion strains, locus YOR106W, strain vam3, active compounds read low 0.965 | S. cerevisiae deletion strains, locus YOR136W, strain idh2, active compounds read low 0.977 | S. cerevisiae deletion strains, locus YOR144C, strain elg1, active compounds read low 0.975 | S. cerevisiae deletion strains, locus YOR231W, strain MKK1, active compounds read low 1.02 | S. cerevisiae deletion strains, locus YOR265W, strain rbl2, active compounds read low 0.988 | S. cerevisiae deletion strains, locus YOR290C, strain snf2, active compounds read low 0.974 | S. cerevisiae deletion strains, locus YOR316C, strain cot1, active compounds read low 0.979 | S. cerevisiae deletion strains, locus YPL051W, strain arl3, active compounds read low 1.01 | S. cerevisiae deletion strains, locus YPL078C, strain atp4, active compounds read low 0.987 | S. cerevisiae deletion strains, locus YPL106C, strain sse1, active compounds read low 0.985 | S. cerevisiae deletion strains, locus YPL240C, strain hsp82, active compounds read low 0.988 | S. cerevisiae deletion strains, locus YPL241C, strain CIN2, active compounds read low 0.99 | S. cerevisiae deletion strains, locus YPL256C, strain CLN2, active compounds read low 0.994 | S. cerevisiae deletion strains, locus YPR119W, strain clb2, active compounds read low 0.983 | S. cerevisiae deletion strains, locus YPR141C, strain kar3, active compounds read low 0.982 | S. cerevisiae deletion strains, locus YPR163C, strain tif3, active compounds read low 0.977 | S. cerevisiae deletion strains, locus YPR167C, strain met16, active compounds read low 0.97 | S. cerevisiae deletion strains, strain wtn01, active compounds read low 0.955 | S. cerevisiae strains, strain wild type, active compounds read low 0.99
active: S. cerevisiae deletion strains, locus YNL307C, strain MCK1, active compounds read low 0.906 | S. cerevisiae deletion strains, locus YOR184W, strain ser1, active compounds read low 0.87 | S. cerevisiae deletion strains, locus YOR270C, strain vph1, active compounds read low 0.727
